Assay results from PubChem BioAssay AID1159580 (chemical genetic matrix, 2015).
Several values for one entry are separate records, joined by “and”; a condition that tells them apart may be missing. Equal entries are not always repeated. Screen size: about 5,500 compounds; about 2,000 (36%) were called active. Roughly 18% stayed inconclusive and do not appear here. Rule as the data show it: active = normalized growth mostly below about 0.91 (no sharp cut-off); inconclusive = no clear call, values can overlap the other calls; inactive = mostly above about 0.92. The list shows a part of the results.

Test: chemical genetic growth profiling, strain panel (AID 1159580);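 also: tested at 20 µM; growth read once vehicle control cultures reached saturation at 30 °C; 1 = growth at the plate median or of vehicle wells; lower values mean less growth of the strain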
Conditions: growth OD

Measured: normalized growth

CN1CCN(C2=Nc3ccccc3Oc3ccc(Cl)cc32)CC1
inactive: S. cerevisiae deletion strains, locus YJR075W, strain HOC1, active compounds read low 0.996 | S. cerevisiae deletion strains, locus YKL009W, strain mrt4, active compounds read low 0.98 | S. cerevisiae deletion strains, locus YKL068W, active compounds read low 0.992 | S. cerevisiae deletion strains, locus YKL085W, strain MDH1 (second series), active compounds read low 1.02 | S. cerevisiae deletion strains, locus YKL085W, strain MDH1, active compounds read low 1.02 | S. cerevisiae deletion strains, locus YKL160W, strain elf1, active compounds read low 0.958 | S. cerevisiae deletion strains, locus YKL190W, strain CNB1, active compounds read low 1 | S. cerevisiae deletion strains, locus YKR001C, strain vps1, active compounds read low 0.998 | S. cerevisiae deletion strains, locus YKR026C, strain gcn3, active compounds read low 0.983 | S. cerevisiae deletion strains, locus YKR091W, strain srl3, active compounds read low 0.975 | S. cerevisiae deletion strains, locus YLL001W, strain dnm1, active compounds read low 1 | S. cerevisiae deletion strains, locus YLL026W, active compounds read low 0.972 | S. cerevisiae deletion strains, locus YLL041C, strain sdh2, active compounds read low 0.987 | S. cerevisiae deletion strains, locus YLR027C, strain aat2, active compounds read low 0.975 | S. cerevisiae deletion strains, locus YLR039C, strain RIC1, active compounds read low 1.13 | S. cerevisiae deletion strains, locus YLR058C, strain SHM2, active compounds read low 0.986 | S. cerevisiae deletion strains, locus YLR102C, strain apc9, active compounds read low 0.994 | S. cerevisiae deletion strains, locus YLR113W, strain HOG1, active compounds read low 1.03 | S. cerevisiae deletion strains, locus YLR221C, strain rsa3, active compounds read low 1.01 | S. cerevisiae deletion strains, locus YLR258W, strain gsy2, active compounds read low 0.975 | S. cerevisiae deletion strains, locus YLR262C, strain YPT6 (second series), active compounds read low 0.992 | S. cerevisiae deletion strains, locus YLR262C, strain YPT6, active compounds read low 1.13 | S. cerevisiae deletion strains, locus YLR268W, strain sec22, active compounds read low 0.995 | S. cerevisiae deletion strains, locus YLR320W, strain mms22, active compounds read low 1.04 | S. cerevisiae deletion strains, locus YLR330W, strain CHS5, active compounds read low 0.997 | S. cerevisiae deletion strains, locus YLR342W, strain FKS1 (second series), active compounds read low 0.948 | S. cerevisiae deletion strains, locus YLR342W, strain FKS1, active compounds read low 0.994 | S. cerevisiae deletion strains, locus YLR357W, strain rsc2, active compounds read low 0.964 | S. cerevisiae deletion strains, locus YLR370C, strain arc18, active compounds read low 0.967 | S. cerevisiae deletion strains, locus YLR371W, strain rom2, active compounds read low 0.995 | S. cerevisiae deletion strains, locus YLR384C, strain iki3, active compounds read low 1 | S. cerevisiae deletion strains, locus YLR418C, strain cdc73, active compounds read low 0.988 | S. cerevisiae deletion strains, locus YML016C, strain PPZ1, active compounds read low 0.981 | S. cerevisiae deletion strains, locus YML032C, strain rad52, active compounds read low 0.989 | S. cerevisiae deletion strains, locus YML120C, strain ndi1, active compounds read low 1.01 | S. cerevisiae deletion strains, locus YML124C, strain tub3, active compounds read low 0.992 | S. cerevisiae deletion strains, locus YMR058W, strain fet3, active compounds read low 0.957 | S. cerevisiae deletion strains, locus YMR078C, strain ctf18, active compounds read low 0.979 | S. cerevisiae deletion strains, locus YMR125W, strain sto1, active compounds read low 0.942 | S. cerevisiae deletion strains, locus YMR129W, active compounds read low 0.964 | S. cerevisiae deletion strains, locus YMR205C, strain PFK2, active compounds read low 0.995 | S. cerevisiae deletion strains, locus YMR223W, strain ubp8, active compounds read low 0.976 | S. cerevisiae deletion strains, locus YMR231W, strain pep5, active compounds read low 0.982 | S. cerevisiae deletion strains, locus YMR263W, strain SAP30, active compounds read low 0.994 | S. cerevisiae deletion strains, locus YMR307W, strain GAS1, active compounds read low 0.971 and 1.01 | S. cerevisiae deletion strains, locus YNL067W, strain RPL9B, active compounds read low 1.01 | S. cerevisiae deletion strains, locus YNL071W, strain lat1, active compounds read low 1 | S. cerevisiae deletion strains, locus YNL128W, strain TEP1, active compounds read low 0.997 and 1.01 | S. cerevisiae deletion strains, locus YNL153C, strain GIM3, active compounds read low 0.995 and 1 | S. cerevisiae deletion strains, locus YNL175C, strain NOP13, active compounds read low 0.959 | S. cerevisiae deletion strains, locus YNL183C, strain NPR1, active compounds read low 0.951 | S. cerevisiae deletion strains, locus YNL197C, strain WHI3, active compounds read low 0.991 | S. cerevisiae deletion strains, locus YNL209W, strain ssb2, active compounds read low 0.968 | S. cerevisiae deletion strains, locus YNL224C, strain SQS1, active compounds read low 1 | S. cerevisiae deletion strains, locus YNL233W, strain BNI4, active compounds read low 0.997 | S. cerevisiae deletion strains, locus YNL248C, strain rpa49, active compounds read low 0.959 | S. cerevisiae deletion strains, locus YNL250W, strain rad50, active compounds read low 0.973 | S. cerevisiae deletion strains, locus YNL271C, strain bni1, active compounds read low 0.988 | S. cerevisiae deletion strains, locus YNL298W, strain CLA4, active compounds read low 1.01 | S. cerevisiae deletion strains, locus YNL307C, strain MCK1, active compounds read low 0.986 | S. cerevisiae deletion strains, locus YNL322C, strain KRE1 (second series), active compounds read low 0.958 | S. cerevisiae deletion strains, locus YNL322C, strain KRE1, active compounds read low 0.992 | S. cerevisiae deletion strains, locus YNR049C, strain mso1, active compounds read low 0.968 | S. cerevisiae deletion strains, locus YNR052C, strain pop2, active compounds read low 0.987 | S. cerevisiae deletion strains, locus YOL006C, strain TOP1, active compounds read low 0.951 | S. cerevisiae deletion strains, locus YOL012C, strain htz1 1.28 | S. cerevisiae deletion strains, locus YOL147C, strain pex11, active compounds read low 0.999 | S. cerevisiae deletion strains, locus YOR001W, strain rrp6, active compounds read low 0.995 | S. cerevisiae deletion strains, locus YOR061W, strain CKA2, active compounds read low 0.991 | S. cerevisiae deletion strains, locus YOR069W, strain VPS5, active compounds read low 0.97 | S. cerevisiae deletion strains, locus YOR070C, strain gyp1, active compounds read low 0.982 | S. cerevisiae deletion strains, locus YOR080W, strain dia2, active compounds read low 0.969 | S. cerevisiae deletion strains, locus YOR083W, strain WHI5 (second series), active compounds read low 1.01 | S. cerevisiae deletion strains, locus YOR083W, strain WHI5, active compounds read low 0.945 | S. cerevisiae deletion strains, locus YOR106W, strain vam3, active compounds read low 0.959 | S. cerevisiae deletion strains, locus YOR136W, strain idh2, active compounds read low 0.994 | S. cerevisiae deletion strains, locus YOR144C, strain elg1, active compounds read low 0.996 | S. cerevisiae deletion strains, locus YOR184W, strain ser1, active compounds read low 0.982 | S. cerevisiae deletion strains, locus YOR231W, strain MKK1, active compounds read low 1.06 | S. cerevisiae deletion strains, locus YOR265W, strain rbl2, active compounds read low 0.99 | S. cerevisiae deletion strains, locus YOR270C, strain vph1, active compounds read low 0.976 | S. cerevisiae deletion strains, locus YOR290C, strain snf2, active compounds read low 0.941 | S. cerevisiae deletion strains, locus YOR316C, strain cot1, active compounds read low 0.987 | S. cerevisiae deletion strains, locus YPL051W, strain arl3, active compounds read low 0.981 | S. cerevisiae deletion strains, locus YPL055C, strain LGE1, active compounds read low 1.02 | S. cerevisiae deletion strains, locus YPL078C, strain atp4, active compounds read low 0.999 | S. cerevisiae deletion strains, locus YPL106C, strain sse1, active compounds read low 0.946 | S. cerevisiae deletion strains, locus YPL240C, strain hsp82, active compounds read low 0.987 | S. cerevisiae deletion strains, locus YPL241C, strain CIN2, active compounds read low 0.995 and 0.994 | S. cerevisiae deletion strains, locus YPL256C, strain CLN2, active compounds read low 1.06 | S. cerevisiae deletion strains, locus YPR119W, strain clb2, active compounds read low 0.994 | S. cerevisiae deletion strains, locus YPR141C, strain kar3, active compounds read low 0.987 | S. cerevisiae deletion strains, locus YPR163C, strain tif3, active compounds read low 0.994 | S. cerevisiae deletion strains, locus YPR167C, strain met16, active compounds read low 0.993 | S. cerevisiae deletion strains, strain wtn01, active compounds read low 0.992 | S. cerevisiae strains, strain wild type, active compounds read low 0.999
